The text below walks through data of PubChem BioAssay AID624330 (Southern Research Specialized Biocontainment Screening …, 2012).

In general, inhibition refers to the relative decrease from the control value, in per cent.

Screen size: about 340,000 compounds; about 2,100 (0.62%) were called active. A selection follows. Potency and affinity values are given separately. Values without a mark were called inactive.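 The calls were made as follows: active = first-screen hits whose inhibition reached a set limit at any dose in the follow-up dose series; inconclusive = inhibition above the set first-screen limit but never retested; inactive = the rest.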

The assay deals with Rac GTPase-activating protein 1 (Homo sapiens) (UniProt Q9H0H5). Kind of assay: MgcRacGAP GTPase-activating activity inhibitors, confirmation, biochemical, ADP Hunter fluorescence, primary and confirmatory (AID 624330).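 Also: fluorescence reports GDP produced by GAP-driven GTP hydrolysis.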 The conditions noted are these: MgcRacGAP-stimulated Rac1 GTP hydrolysis, at 30 µM, active compounds read high, GST-tagged Rac1 F28L mutant substrate.
Sequence of Rac GTPase-activating protein 1 (Homo sapiens) (Q9H0H5 whole entry, looked up): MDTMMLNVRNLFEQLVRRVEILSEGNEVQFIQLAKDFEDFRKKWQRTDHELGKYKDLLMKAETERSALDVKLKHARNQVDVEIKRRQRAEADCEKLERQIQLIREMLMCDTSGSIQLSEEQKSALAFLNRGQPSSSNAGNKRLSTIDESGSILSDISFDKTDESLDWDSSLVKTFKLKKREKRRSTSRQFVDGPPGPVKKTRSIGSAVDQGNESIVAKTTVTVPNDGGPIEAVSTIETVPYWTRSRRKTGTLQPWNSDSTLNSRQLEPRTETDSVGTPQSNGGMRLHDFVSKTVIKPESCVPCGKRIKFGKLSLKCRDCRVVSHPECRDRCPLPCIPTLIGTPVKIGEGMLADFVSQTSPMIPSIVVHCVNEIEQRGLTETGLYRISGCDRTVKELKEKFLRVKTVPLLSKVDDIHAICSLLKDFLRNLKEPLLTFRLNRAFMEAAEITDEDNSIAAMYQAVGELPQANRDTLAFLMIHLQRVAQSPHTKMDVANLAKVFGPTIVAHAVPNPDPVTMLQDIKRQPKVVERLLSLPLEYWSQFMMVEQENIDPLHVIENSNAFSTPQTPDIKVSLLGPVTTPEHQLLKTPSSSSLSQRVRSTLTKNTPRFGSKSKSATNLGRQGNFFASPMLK
On to `O=C(OCC(=O)N1CCc2ccccc21)c1ccncc1`, for which the inhibition is 3.21%.
With `CCC(CC)CN1CCC(CN2CCNC(=O)C2=O)CC1`, the inhibition was 0.28%.
As for `COc1ccc(NC(=O)c2cc3ccccc3oc2=O)cc1`, the inhibition is 20.1%.
For the molecule `COc1cccc2cc(C(C)=O)c(=O)oc12`, the inhibition is -3.65%.
The same measure for `COc1ccc(NC(=O)c2cc3cc(OC)ccc3oc2=O)cc1`: 7.32%; for `COc1cccc2cc(C(=O)Oc3ccccc3)c(=O)oc12`: 15.6%.
`CCOc1ccccc1OC(=O)c1cc2ccccc2oc1=O`: the inhibition was 9.21%.
The same measure for `CC(=O)Nc1ccc(OC(=O)c2cc3cc(Br)ccc3oc2=O)cc1`: 10.4%; for `COc1cc(C(C)=O)ccc1OC(=O)c1cc2cccc(OC)c2oc1=O`: 2.6%; for `O=C(Oc1ccccc1)c1cc2ccccc2oc1=O`: -4.44%.
As for `CCN(CC)S(=O)(=O)c1ccc(C(=O)Oc2cc(C)[nH]c(=O)c2[N+](=O)[O-])cc1`, the inhibition is 0.7%.
Turning to `CCc1cccc(NS(=O)(=O)c2c(C)nc3scc(C)n3c2=O)c1`, the inhibition is 1.2%.
Regarding `C[C@@H]1CN([C@H](C)CO)C(=O)c2cc(NC(=O)Nc3ccc(F)cc3)ccc2O[C@@H](C)CCCCO[C@H]1CN(C)Cc1ccc(C(=O)O)cc1`, the inhibition is 10.2%.
In the case of `COc1ccc(N2C(=NC(=O)C3CC3)SC3CS(=O)(=O)CC32)cc1Cl` (configuration not stated), the inhibition is 8.01%.
Under `Cc1ccsc1C(=O)OCC(=O)NC1CCCCC1` stands -3%; under `O=C1CC(N2CCN(c3ccccc3)CC2)C(=O)N1c1cccc(Cl)c1` (configuration not stated), 11.1%.
On to `COc1ccc(N2CC(C(=O)NNC(=O)c3ccc(Br)cc3)CC2=O)c(OC)c1` (configuration not stated), for which the inhibition is 5.62%.
For the molecule `O=C(Nc1nc(-c2ccc(F)cc2)cs1)c1cccc(N2C(=O)CCC2=O)c1`, the inhibition was 4.08%.
Regarding `Cc1ccc(SCC(=O)N2c3ccccc3Sc3ccccc32)cc1`, the inhibition was 6.99%.
Turning to `CCOC(=O)N1c2ccccc2Sc2ccccc21`, the inhibition is 1.37%.
Under `COc1cc2c(cc1OC)C(c1cccs1)N(C(=O)c1ccncc1)CC2` (configuration not stated) stands 11.6%.
Turning to `COc1cccc(OCC(=O)NC2CCCCCC2)c1`, the inhibition is -1.14%.
In the case of `CCN1CCN(C(=O)c2cc3cc4cc(OC)ccc4nc3s2)CC1`, the inhibition was 8.34%.
Turning to `NNC(=O)c1cc2cc3ccccc3nc2s1`, the inhibition was 4.35%.
Consider `O=[N+]([O-])c1cc([N+](=O)[O-])c(Oc2cc(Cl)ccc2Cl)cc1NC1CCCCCCC1`, for which the inhibition was 3.85%.
Under `CCOC(=O)C1CCN(Cc2ccccc2C(F)(F)F)CC1` stands 8.95%; under `CCOC(=O)C1CCN(Cc2cccc(OCc3ccccc3)c2)CC1`, 19.5%; under `CCOC(=O)C1CCCN(Cc2ccc(-c3ccccc3)cc2)C1` (configuration not stated), -2.6%.
In the case of `CCOC(=O)C1CCN(Cc2cccc(Oc3ccc(Cl)cc3)c2)CC1`, the inhibition is 21%.
Regarding `COc1cccc(CN2CCC(C(=O)N3CCN(Cc4ccc5c(c4)OCO5)CC3)CC2)c1`, the inhibition was 27.8%.
Consider `CCOC(=O)C1CCN(Cc2ccccc2C)CC1`, for which the inhibition was 2.84%.
As for `CCOC(=O)C1CCN(Cc2ccc(OCc3ccccc3)cc2)CC1`, the inhibition is 18.4%.
Regarding `COc1cccc(CN2CCC(C(=O)N3CCN(c4ccccc4F)CC3)CC2)c1`, the inhibition is 15.7%.
Turning to `CCSc1ccc2nnc(-c3cccc(F)c3)n2n1`, the inhibition is 6.86%.
Take `COC(CN(C)C(=O)C1CCC(CNS(=O)(=O)c2ccccc2)CC1)OC` (configuration not stated): the inhibition is 6.07%.
The same measure for `COc1ccc(CNC(=O)COC(=O)CN2C(=O)C3CCCCC3C2=O)cc1` (configuration not stated): 12.8%; for `CC(C)c1nccn1CCC(=O)O`: 7.06%; for `C[C@H]1CN([C@@H](C)CO)S(=O)(=O)c2ccc(Br)cc2O[C@H]1CN(C)C(=O)Cc1ccccn1`: -10%.
The same measure for `O=C1CC(c2ccccc2)Oc2cc(O)cc(O)c21` (configuration not stated): 7.51%; for `O=C1C[C@@H](c2ccccc2)Oc2cc(O)cc(O)c21`: 7.07%; for `COc1ccccc1NC(=O)COc1cccc2c1CCNC2=O`: 5.13%.
Take `O=S(=O)(NCC(c1ccc2c(c1)OCO2)N1CCOCC1)c1ccc(Br)cc1` (configuration not stated): the inhibition was 5.07%.
For `CC1=C(C#N)C(=O)NC(=O)/C1=C/c1ccc(-c2ccc(S(N)(=O)=O)cc2)o1`, the inhibition is 25.6%.
In the case of `CCCOC(=O)c1cc(-c2ccc(/C=C3/C(=O)N(C)C(=O)C(C#N)=C3C)o2)ccc1Cl`, the inhibition is 13.4%.
For `COC(=O)c1ccccc1NC(=O)C/C(C)=N/NC(=O)Cc1ccc(Cl)cc1`, the inhibition is 4.76%.
Under `CC(=O)N1CCc2cc(S(=O)(=O)CCC(=O)N(C)c3cc(C)ccc3C)ccc21` stands 2.95%.
For `COc1ccc(Cn2c(-c3ccc(OC)c(O)c3)nc3ccccc32)cc1O`, the inhibition was 11.2%.
On to `COc1ccc(CNc2ccc(Br)cc2)cc1`, for which the inhibition is 9.45%.
Under `COc1ccc(CNc2ccc(C(=O)O)cc2)cc1` stands 5.05%; under `COc1ccc(NC(=S)NCc2cccnc2)cc1`, 2.3%.
Under `Cc1ccc(NCc2cccnc2)cc1` stands 9.95%; under `O=C(O)c1ccc(C(=O)O)c(C(=O)c2ccc(NC(=O)c3ccccc3)cc2)c1`, 8.04%; under `O=C(O)C1(P(=O)(c2ccc(Cl)cc2)c2ccc(Cl)cc2)CCCC1`, 10.3%.
Consider `Cn1cc2ccc(N)cc2n1`, for which the inhibition is 6.58%.
For the molecule `Cc1ccc2cc(N)ccc2n1`, the inhibition was 10.9%.
Turning to `CC(C)(C)C(=O)N1CCC2CC1c1cc(Cl)ccc12` (configuration not stated), the inhibition was 9.89%.
Turning to `CCN(CC)S(=O)(=O)c1ccc(N/N=C/c2cc(OC)ccc2O)nc1`, the inhibition was 5.07%.
On to `CCOc1cccc(/C=N/Nc2ccc(S(=O)(=O)N(CC)CC)cn2)c1O`, for which the inhibition is 2.17%.
As to `CCN(CC)S(=O)(=O)c1ccc(N/N=C/c2cccnc2)nc1`, the inhibition was 2.22%.
Take `CCN(CC)S(=O)(=O)c1ccc(N/N=C/c2cc(OC)c(OC)cc2OC)nc1`: the inhibition is 4.42%.
Under `CN(CC(=O)Nc1cccc(F)c1)C(=O)Cc1ccsc1` stands 8.14%; under `Cc1cc(C)c2nc(NC(=O)C3CSC4(C)CCC(=O)N34)sc2c1` (configuration not stated), 5.06%.
